Measurements taken from PubChem BioAssay (Tox21).
A number with no mark means an inactive call. Entries that show only a call come without a potency. The source made the active and inactive calls. Calls follow the shape of the dose curve; as a rule, active = well fitted curve in the direction sought with a large enough effect in the repeat runs; inconclusive = weak or mixed curves; inactive = flat fitted curve, though single readings scatter.

Test: qHTS assay to test for compound auto fluorescence at 535 nm (green) in HEK293 cells (AID 720680)
Conditions: green autofluorescence 485/535 nm; series mostly up to 91.3 µM

SMILES | Potency | fluorescence, % of fluorescein
C=C(c1ccc(C(=O)O)cc1)c1cc2c(cc1C)C(C)(C)CCC2(C)C | inactive | 
CN1[C@@H]2CC[C@@H]1CC(OC(=O)C(CO)c1ccccc1)C2 (some centres not stated) | inactive | 
CN(C)c1ccc(N=Nc2ccccc2C(=O)O)cc1 | inactive | 
O=C1c2c(O)ccc(O)c2C(=O)c2c(NCCNCCO)ccc(NCCNCCO)c21 |  | 0.0058% [at 18.6 µM]
CCCCCCCC/C=C\CCCCCCCC(=O)N(C)CC(=O)O | inactive | 
Clc1ccc(C(Cn2ccnc2)OCc2ccsc2Cl)c(Cl)c1 (configuration not stated) | inactive | 
CCCCOc1ccc(C(=O)CCN2CCCCC2)cc1 |  | 0.0036% [at 18.6 µM]
COc1ccc2sc(C(=O)Nc3nnn[nH]3)c(OC(C)C)c2c1 | inactive | 
Cc1c(-c2ccc(O)cc2)n(Cc2ccc(OCCN3CCCCCC3)cc2)c2ccc(O)cc12 | inactive | 
CN(C)c1ccc(N=NS(=O)(=O)O)cc1 | inactive | 
c1cc(OCC2CO2)cc(OCC2CO2)c1 (configuration not stated) | inactive | 
Cc1cc2c(C(C)C)c(O)c(O)c(C=O)c2c(O)c1-c1c(C)cc2c(C(C)C)c(O)c(O)c(C=O)c2c1O | inactive | 
C=C[C@](C)(O)CC[C@@H]1[C@@]2(C)CCCC(C)(C)[C@@H]2CC[C@@]1(C)O | inactive | 
CC(=O)OC(OC(C)=O)c1ccc([N+](=O)[O-])o1 | inactive | 
COC(=O)C1=C(C)NC(C)=C(C(=O)OCCCN2CCC(c3ccccc3)(c3ccccc3)CC2)C1c1cccc([N+](=O)[O-])c1 (configuration not stated) | inactive | 
CC=O | inactive | 
CCN(CC)CCOc1ccc(C(O)(Cc2ccc(Cl)cc2)c2ccc(C)cc2)cc1 (configuration not stated) | inactive | 
N#CSCSc1nc2ccccc2s1 | inactive | 
S=C(SSSSSSC(=S)N1CCCCC1)N1CCCCC1 |  | -0.141% [at 18.6 µM]

SMILES | Potency | fluorescence, % of fluorescein
Cc1cc(Nc2ccc(O)cc2)ccc1N | inactive | 
CCCCCCOc1cc(C)c(O)c(C)c1C | inactive | 
NC(=O)c1nc(-c2cccc(-c3cc(F)ccc3OCC(F)(F)C(F)(F)F)c2)n[nH]1 | inactive | 
COC(=O)[C@]1(C)CCC[C@@]2(C)[C@H]1CC=C1C=C(C(C)C)CC[C@@H]12 | inactive | 
O=C1NC2CCCCN2C12CCN(CCCN1c3ccccc3CCc3ccc(Cl)cc31)CC2 (configuration not stated) | inactive | 
NCCCC(O)(P(=O)(O)O)P(=O)(O)O | inactive | 
Oc1ccc(-c2ccc(O)cc2)cc1 | inactive | 
CNCC[C@H](Oc1cccc2ccccc12)c1cccs1 | inactive | 
SCCCCCCCCS | inactive | 
NC(=O)C(=O)N/N=C/c1ccc([N+](=O)[O-])o1 | inactive | 
C[C@]12CC[C@H]3C(=CCc4cc(O)ccc43)[C@@H]1CCC2=O | inactive | 
CN1[C@@H]2CC[C@H]1CC(OC(=O)C(CO)c1ccccc1)C2 (some centres not stated) | inactive | 
O=C1Nc2ccc(Cl)cc2[C@@](C#CC2CC2)(C(F)(F)F)O1 | inactive | 
C[C@H]1O[C@@H](O[C@H]2[C@@H](O)C[C@H](O[C@H]3[C@@H](O)C[C@H](O[C@H]4CC[C@@]5(C)[C@H](CC[C@@H]6[C@@H]5C[C@@H](O)[C@]5(C)[C@@H](C7=CC(=O)OC7)CC[C@]65O)C4)O[C@@H]3C)O[C@@H]2C)C[C@H](O)[C@@H]1O | inactive | 
CC1=C(/C=C/C(C)=C/C=C/C(C)=C\C=O)C(C)(C)CCC1 | inactive | 
CC(C)(C)CC(C)(C)c1ccccc1O | inactive | 
CN(C)CCCN1c2ccccc2CCc2ccccc21 | inactive | 
NC1(c2ccc(-c3nc4ccn5c(=O)[nH]nc5c4cc3-c3ccccc3)cc2)CCC1 | inactive | 
